Assay outcomes (PubChem BioAssay)
Most compounds without a hit are left out; they make up all but 8.1% or so of the library.
Sfp PPTase inh: Sfp phosphopantetheinyl transferase inhibition. Biochemical Sfp PPTase activity, qHTS. Potency, µM, actives largely listed as inhibitors. Q9F4F7. 3.5% of 310,000 active. AID 1490;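 further: the enzyme is Sfp with the accession as filed and its product quenches rhodamine fluorescence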
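Step 1, compound plus 15 nM Sfp-PPTase, 15 min, room temperature. Step 2, add rhodamine-CoA (5 uM) and BHQ-2-YbbR (12.5 uM). Step 3, read 525/598 nm fluorescence at 0 and 30 min.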
ClpP mod: qHTS Assay for Activators of ClpP. ATP-dependent Clp protease proteolytic subunit (Bacillus subtilis (strain 168)), P80244. Potency, µM (top dose mostly 57.5 µM). AID 651965, 2013. purified B. subtilis ClpP, FRET peptide cleavage, 20 min. 1.9% of 340,000 active; active means well fitted falling curve with a large enough effect; inconclusive means small, poorly fitted or top-dose-only effect; inactive means no such curve, though single readings can be large or run the other way; further: the source files actives as falling curves though it sought activators and does not explain the sign; nearly all actives have a fitted effect of over 65% in size
Target sequence (P80244 whole entry, looked up): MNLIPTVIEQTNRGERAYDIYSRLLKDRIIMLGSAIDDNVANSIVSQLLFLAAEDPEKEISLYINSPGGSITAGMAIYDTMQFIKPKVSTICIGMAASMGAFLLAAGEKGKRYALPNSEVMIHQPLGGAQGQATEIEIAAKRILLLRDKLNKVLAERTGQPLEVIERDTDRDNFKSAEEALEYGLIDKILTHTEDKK
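Purified B. subtilis ClpP, 10 microg/mL final in Tris/HCl pH8 with KCl, BSA, glycerol and Tween-20, cleaved an Abz/nitrotyrosine-quenched decapeptide. Fluorescence (ex 320, em 430) was read at 0 and 20 min at room temperature. Delta was normalized to 5.8 microM ADEP and DMSO/no-enzyme controls.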
Epigenetic derep: derepresses silenced GFP reporter in murine cells | Potency, µM (top dose mostly 53.9 µM), most hits filed as activators | 0.2% of 280,000 active | murine LDR cells, GFP reporter derepression, 30 h; further: nearly all actives have a fitted effect of over 60% in size
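Readout is the number of GFP-expressing murine LDR cells, counted by cytometry following washing. Cells were treated with compound for 30 h at 37 C; the stably integrated CMV-GFP locus is normally silent.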
PINK1 expr mod: modulators of PINK1 expression | PINK1 immunofluorescence, high-content cytometry, 24 h | Potency, µM (titrated, usually from 76.6 µM), actives largely listed as activators | 0.2% of 410,000 active | AID 624263; active means well fitted activation curve with a large enough effect; inconclusive means small, poorly fitted or top-dose-only effect; cell line not stated here; further: nearly all actives have a fitted effect of over 65% in size
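Measures PINK1 amount and localization on or inside mitochondria by immunofluorescence. Stable cells get compounds at 5 concentrations for 24 hours before fixation and staining; CCCP controls included.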
RORgamma inh: inhibitors of mouse ROR gamma transcriptional activity. P51450. Drosophila S2 Gal4-RORgamma UAS-luciferase reporter, 20 h. Potency, µM (series often up to 53.6 µM), usual class: inhibitors. 5.4% of 310,000 active. AID 2551; further: nearly all actives have a fitted effect of over 60% in size
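Luminescence from a UAS-regulated Photinus luciferase reporter in stably transfected Drosophila Schneider cells is measured; decreased signal marks ROR gamma inhibition. Fusion expression is induced by 700 uM copper sulfate for 20 hr.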
Gal4-VP16 FLuc: inhibits Gal4-VP16 luciferase reporter, ROR gamma counter-screen; Drosophila S2 Gal4-VP16 UAS-luciferase, luminescence, 20 h; Potency, µM (highest dose often 53.6 µM), actives largely listed as inhibitors; 3.5% of 310,000 active; AID 2546;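 further: Gal4-VP16 expression switched on by copper sulfate through the metallothionein promoter; nearly all actives have a fitted effect of over 50% in size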
Hits are given with their value. Unless noted, the call rests on the fitted dose curve; in most records, active means well fitted curve in the direction sought with a large enough effect; inconclusive means small, poorly fitted or top-dose-only effect, or another doubt; inactive means no such curve, though single readings can be large; an effect the other way counts as inactive or inconclusive.

Results for N#C/C(=C\c1c[nH]c2ccccc12)C(=O)Nc1ncc(Cc2ccc(Cl)cc2Cl)s1 ?
Sfp PPTase inh: inactive; ClpP mod: inactive; Epigenetic derep: inactive; PINK1 expr mod: inactive; RORgamma inh: 1.4µM; Gal4-VP16 FLuc: 2.2µM

How did O=C(CSc1ncccn1)N/N=C/c1cccs1 do in these assays?
Sfp PPTase inh: inactive; ClpP mod: inactive; Epigenetic derep: inactive; PINK1 expr mod: inactive; RORgamma inh: inactive; Gal4-VP16 FLuc: inactive

How did CCc1cc(C(=O)NCc2c(C)ncc3c2CCN(C(=O)C2=CCCC2)C3)no1 do in these assays?
PINK1 expr mod: inactive

How did COc1ccc(NC(=O)CN2C(=O)C(C)(C)c3ccccc32)cc1Cl do in these assays?
ClpP mod: inactive; Epigenetic derep: inactive; PINK1 expr mod: inactive

How did CCCCc1cc2c(cn1)=C(OC(=O)CCC(=O)OC)C(C)(OC(=O)CC)C(=O)C=2 (stereo not drawn) do in these assays?
Sfp PPTase inh: inactive

Results for S=C1NC[C@H](Cc2ccccc2)N1CCc1cccc2ccccc12 ?
Sfp PPTase inh: inactive; ClpP mod: inactive; Epigenetic derep: inactive; PINK1 expr mod: inactive; RORgamma inh: 1µM; Gal4-VP16 FLuc: 5.6µM

Results for Cc1ccc(CSc2nnc(SCC(=O)N/N=C/C=C/c3ccccc3[N+](=O)[O-])s2)cc1 ?
Sfp PPTase inh: inactive; ClpP mod: inactive; Epigenetic derep: inactive; PINK1 expr mod: inactive; RORgamma inh: 11.2µM; Gal4-VP16 FLuc: inconclusive

How did COCCNC(=S)N/N=C/c1ccc2c(c1)OCCO2 do in these assays?
Sfp PPTase inh: inactive; ClpP mod: inactive; Epigenetic derep: inactive; PINK1 expr mod: inactive; RORgamma inh: 10µM; Gal4-VP16 FLuc: inconclusive

What do the screens show for `CCOc1cc(C(=O)NC(=S)Nc2nc(C)cc(C)n2)cc(OCC)c1OCC`?
Sfp PPTase inh: inconclusive; ClpP mod: inactive; PINK1 expr mod: inactive; RORgamma inh: 11µM; Gal4-VP16 FLuc: inconclusive

Results for COc1ccc(CN(Cc2cc3cc(C)ccc3[nH]c2=O)C(=O)N(C)C)cc1 ?
Sfp PPTase inh: inactive; ClpP mod: inconclusive; Epigenetic derep: inactive; PINK1 expr mod: inactive; RORgamma inh: inactive; Gal4-VP16 FLuc: inactive

What do the screens show for `CN(c1ccccc1)S(=O)(=O)c1ccc(C(=O)Nc2nnc(C3=COCCO3)o2)cc1`?
Sfp PPTase inh: inactive; ClpP mod: inactive; Epigenetic derep: inactive; PINK1 expr mod: inactive; RORgamma inh: 1.1µM; Gal4-VP16 FLuc: 4.5µM

Results for Cc1cccc(N=Nc2c(C)nn(-c3ccccc3)c2N)c1C ?
Sfp PPTase inh: inactive; ClpP mod: inactive; Epigenetic derep: inactive; PINK1 expr mod: inactive; RORgamma inh: 2.5µM; Gal4-VP16 FLuc: inconclusive

How did CC12CC3CC(C)(C1)CC(C(=O)NC(=S)N1CCOCC1)(C3)C2 do in these assays?
Sfp PPTase inh: inactive; ClpP mod: inactive; Epigenetic derep: inactive; RORgamma inh: 1.1µM; Gal4-VP16 FLuc: 2.8µM

What do the screens show for `Fc1ccc(-c2nnc(Cc3nnc(-c4ccc(F)cc4)o3)o2)cc1`?
Sfp PPTase inh: inactive; ClpP mod: inactive; Epigenetic derep: inactive; PINK1 expr mod: inconclusive; RORgamma inh: 5µM; Gal4-VP16 FLuc: inconclusive

How did COc1ccc2[nH]c(C)c(CCN(Cc3cccs3)C(=S)Nc3cccc(F)c3)c2c1 do in these assays?
Sfp PPTase inh: 40µM; ClpP mod: inactive; Epigenetic derep: inactive; PINK1 expr mod: inactive; RORgamma inh: 1.6µM; Gal4-VP16 FLuc: inconclusive

How did C=CCn1c(C(C)NC(=O)c2cccs2)n[nH]c1=S (stereo not drawn) do in these assays?
Sfp PPTase inh: inactive; ClpP mod: inactive; Epigenetic derep: inactive; PINK1 expr mod: inactive; RORgamma inh: 10µM; Gal4-VP16 FLuc: inactive

What do the screens show for `O=C(CSc1nnc(C2COc3ccccc3O2)o1)Nc1nccs1` (stereo not drawn)?
Sfp PPTase inh: inactive; ClpP mod: inactive; Epigenetic derep: inactive; PINK1 expr mod: inactive; RORgamma inh: inconclusive; Gal4-VP16 FLuc: 22.4µM
